# According to PubChem BioAssay (NCI):
# Compounds without any hit were thinned out: in the full panel of roughly 83,000, 20% have a hit.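 Testing used 96-well plates and a 48-hour single-concentration exposure. Example: -40 means 40% of the starting cells died.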 Activity calls are given as the source filed them. Rule for the calls: active = growth percent below 10; inactive = the rest.
# System: HOP-62 NSCLC
# Assay: NCI-60 one-dose screen, 48 h (100 = growth as untreated, 0 = no growth, -100 = all killed)
# Settings: 10 µM unless noted
row,Compound,growth
1,COc1c(O[C@@H]2OC(CO)[C@H](O)[C@H](O)C2O)cc2oc3cc(O)c(CC=C(C)C)c(O)c3c(=O)c2c1CC=C(C)C (stereo partly specified),79% (inactive)
2,COc1cccc(-c2cc(-c3ccc(Nc4nc(Nc5ccc(Cl)cc5)nc(Nc5ccc(Cl)cc5)n4)cc3)nc(N)c2C#N)c1,95% (inactive)
3,O=C(NCCN1CCOCC1)c1cncnc1Nc1ccc2c(ccn2Cc2ccccn2)c1,102% (inactive)

# System: NCI-H460 lung
# Assay: as above
# Settings: 10 µM unless noted
row,Compound,growth
1,Clc1nc(N2CCC[N+]3(CC2)CC[N+]2(CCCNCC2)CC3)nc(N2CCC[N+]3(CC2)CC[N+]2(CCCNCC2)CC3)n1 (stereo unspecified),76.8% (inactive)
2,O=C(Nc1ccccc1CNc1nc(Nc2ccc(OCCN3CCCC3)cc2)ncc1Cl)NC1CCCCC1,89.8% (inactive)
3,Cc1nc2c(c(-c3ccccc3)n1)Cc1c(ccc3ccccc13)O2,98.1% (inactive)
4,COC(CCP(=O)(c1ccccc1)c1ccccc1)(C(=O)c1ccccc1)c1ccccc1 (stereo unspecified),50% (inactive)
5,Nc1ncc(-c2ccc3ncnc(N4CCc5cc(F)c(Cl)cc54)c3c2)cc1C=O,11.8% (inactive)
6,CC(C)(C)n1cc(-c2ccnc(NCCNS(=O)(=O)c3ccc(C(F)(F)F)cc3)c2)c(-c2ccccc2)n1,93.8% (inactive)
7,Clc1ccc(C2=Nn3c(nnc3-c3cc(Cl)cc(Cl)c3Cl)SC2)cc1,16.4% (inactive)
8,O=C(NC1CCCCCC1)c1ccc2c(=O)n3c(nc2c1)CCCCC3,101% (inactive)
9,C=C1C(=O)O[C@H]2[C@H]1CC/C(CNC(=O)/C=C/c1cc(OC)c(OC)c(OC)c1)=C\CC[C@@]1(C)O[C@@H]21,82.3% (inactive)
10,Cc1c(CC(=O)Nc2ccccc2)nnn1-c1ccccc1,106% (inactive)
11,CCn1c2ccccc2c2cc(C(O)c3cccc4ncccc34)ccc21 (stereo unspecified),10.1% (inactive)
12,CSc1nc(CC(C)C)c(C#N)c(=O)n1C,83.3% (inactive)
13,Oc1c(Cl)cc(Cl)c2ccc(CN3CCNCC3)nc12,31.8% (inactive)
14,CO[C@H]1CC(c2ccc[nH]2)=N[C@]12O[C@@H](C)C[C@@H]1CCCCCCCc3ccc([nH]3)[C@H]12,17% (inactive)
15,Nc1c(C(=O)c2ccc(Cl)cc2)sc(Nc2ccccc2)c1-c1nc2ccccc2s1,-0.299% (active)
16,Cn1nc(-c2ccc(Cl)cc2)nc2c(=O)n(C)c(=O)nc1-2,0.75% (active)
17,Cc1ccc(C2=Nc3c(N)nc(N)nc3NC(c3cccc(Nc4ccnc5cc(C(F)(F)F)ccc45)c3)C2)cc1 (stereo unspecified),11.7% (inactive)

row,Compound,growth
1,COC(=O)[C@H](C)NC(=O)c1ccc(NC(=O)c2[nH]c(C)c(Cl)c2Cl)c(OCCN)c1,105% (inactive)
2,CC(C)=CC(=O)C1C(=O)c2ccccc2C1=O,102% (inactive)
3,C=CCn1c(SCC(=O)Nc2ccc(C(=O)/C=C/c3ccc(Cl)cc3)cc2)nnc1-c1ccc(Cl)c(Cl)c1,90.2% (inactive)
4,CC(C)n1cc(C2=C(c3cccc4ccccc34)C(=O)NC2=O)c2cc(Br)ccc21,67.5% (inactive)
5,CC1(C)C2=C(C(=O)N1Cc1ccccc1)C(c1ccco1)N(C(=O)C1CCC1)CCN2 (stereo unspecified),106% (inactive)
6,COc1cc(OC)cc(C(=O)Nc2cnc(Nc3ccc(N4CCOCC4)nc3)nc2Oc2ccc(C(F)(F)F)cc2)c1,31.1% (inactive)
7,C=C(c1ccc(C(=O)O)c(F)c1)c1cc2c(cc1C)C(C)(C)C=CC2(C)C,82.1% (inactive)
8,O=C1c2c(c3c4cc(F)ccc4oc3c3[nH]c4ccccc4c23)C(=O)N1O,5.01% (active)
9,CCCN1C(=O)N(CCC)C2C1NC(=S)N2/N=C/C=C/c1ccccc1OC (stereo unspecified),6.85% (active)
10,O=C(Nc1ccccc1)Nc1ccccc1CNc1nc(Nc2ccc(OCCN3CCCC3)cc2)ncc1Cl,-37.7% (active)
11,O=C1NC(=O)C(=Cc2cc(-c3ccc(Cl)cc3)n(-c3ccccc3)n2)C(=O)N1,98.6% (inactive)
12,COc1ccc(-c2nc3cc(C(=O)NC4CCCCC4)ccc3n2C2CCCCC2)cc1,86.2% (inactive)
13,O=c1ccc2c(ccc3ncccc32)o1,113% (inactive)
14,CC/C(=C(/c1ccc(Cl)cc1)c1ccc(OCCN(CC)CC)cc1)c1ccc(OC)cc1,16.6% (inactive)
15,COc1ccc(N2C(=O)/C(=C/C(Cl)=C/c3ccc([N+](=O)[O-])cc3)SC2=S)cc1,0.356% (active)
16,CCOC(=O)CC1CSC(N/N=C(/C)c2cccc(C(F)(F)F)c2)=N1 (stereo unspecified),110% (inactive)
